PubChem BioAssay (NCATS)
Inconclusive results are not listed. Activity calls are given as the source filed them. Calls come from the whole dose curve; as a rule, active = well fitted cell-killing curve with a large enough effect; inconclusive = small, poorly fitted or top-dose-only effect, or effect the other way; inactive = flat fitted curve, though single readings scatter. Where a SMILES comes first, the peptide text is derived from it.

Experiments:
Experiment in all cases: Primary qHTS to identify gynecologic anti-cancer compounds using libraries of approved drugs and bioactive compounds (AID 1345084); note: nearly all actives have a fitted effect of over 55% in size
CAOV3 = conditions: Gynecologic cancer cell panel viability, ATPlite luminescence, 48 h; series mostly up to 57.5 µM
Method in brief: (§1)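 Luminescence from the ATPlite ATP-monitoring reagent indicates viable cell number; lower signal means cytotoxicity. Cells received compound 16 h after seeding and were exposed for 48 h across five concentrations.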

CASKI = conditions: Gynecologic cancer cell panel viability, ATPlite luminescence, 48 h; series mostly up to 57.5 µM
Method in brief: as §1

Es-2 = conditions: Gynecologic cancer cell panel viability, ATPlite luminescence, 48 h; series mostly up to 57.5 µM
Method in brief: as §1

HeLa = conditions: Gynecologic cancer cell panel viability, ATPlite luminescence, 48 h; series mostly up to 57.5 µM
Method in brief: as §1

Hek293T = conditions: Gynecologic cancer cell panel viability, ATPlite luminescence, 48 h, control line for the selectivity index; series mostly up to 57.5 µM
Method in brief: as §1

JEG-3 = conditions: Gynecologic cancer cell panel viability, ATPlite luminescence, 48 h; series mostly up to 57.5 µM
Method in brief: as §1

OV90 = conditions: Gynecologic cancer cell panel viability, ATPlite luminescence, 48 h; series mostly up to 57.5 µM
Method in brief: as §1

PA-1 = conditions: Gynecologic cancer cell panel viability, ATPlite luminescence, 48 h; series mostly up to 57.5 µM
Method in brief: as §1

Tov-21-G = conditions: Gynecologic cancer cell panel viability, ATPlite luminescence, 48 h; series mostly up to 57.5 µM
Method in brief: as §1

Tov112D = conditions: Gynecologic cancer cell panel viability, ATPlite luminescence, 48 h; series mostly up to 57.5 µM
Method in brief: as §1

SKOV3 = conditions: Gynecologic cancer cell panel viability, ATPlite luminescence, 48 h; series mostly up to 57.5 µM
Method in brief: as §1
% is set by controls: 0 for no effect and ±100 for the full control effect.

CNC(=O)O[C@H]1COc2ccc(N3CCN(C4COC4)CC3)cc2[C@@H]1NC(=O)c1ccc(F)cc1
inactive: Potency (CAOV3) | Potency (CASKI) | Potency (Es-2) | Potency (HeLa) | Potency (Hek293T) | Potency (JEG-3) | Potency (OV90) | Potency (PA-1) | Potency (Tov-21-G) | Potency (Tov112D)

O=C1[C@H](O[C@@H]2O[C@H](CO)[C@@H](O)[C@H](O)[C@H]2O)Oc2ccccc2N1O
inactive: Potency (CAOV3) | Potency (CASKI) | Potency (Es-2) | Potency (HeLa) | Potency (Hek293T) | Potency (JEG-3) | Potency (OV90) | Potency (PA-1) | Potency (Tov-21-G) | Potency (Tov112D)

COC(=O)C1=COC(O[C@@H]2O[C@H](CO)[C@@H](O)[C@H](O)[C@H]2O)/C(=C\COC(=O)c2ccc(OC3OC(CO)C(O)C(O)C3O)c(OC)c2)C1CC(=O)OCCc1ccc(O)cc1 (stereo not given in full)
inactive: activity change, negative = cytotoxicity (CAOV3) -8.27% [at 11.6 µM] | activity change, negative = cytotoxicity (CASKI) 3.94% [at 11.6 µM] | activity change, negative = cytotoxicity (Es-2) 1.38% [at 11.6 µM] | activity change, negative = cytotoxicity (HeLa) 2.44% [at 11.6 µM] | activity change, negative = cytotoxicity (Hek293T) 17.6% [at 11.6 µM] | activity change, negative = cytotoxicity (JEG-3) 2.03% [at 11.6 µM] | activity change, negative = cytotoxicity (OV90) 1.39% [at 11.6 µM] | activity change, negative = cytotoxicity (PA-1) -0.972% [at 11.6 µM] | activity change, negative = cytotoxicity (Tov-21-G) 2.92% [at 11.6 µM] | activity change, negative = cytotoxicity (Tov112D) 6.58% [at 11.6 µM]

O=S(=O)(NC1CCNCC1)c1cc(S(=O)(=O)c2ccccc2)ccc1C(F)(F)F
inactive: Potency (CAOV3) | Potency (CASKI) | Potency (Es-2) | Potency (HeLa) | Potency (Hek293T) | Potency (JEG-3) | Potency (OV90) | Potency (PA-1) | Potency (Tov-21-G) | Potency (Tov112D)

COc1cc(/C=C/CO)ccc1O[C@@H]1O[C@H](CO)[C@@H](O)[C@H](O)[C@H]1O
inactive: Potency (CAOV3) | Potency (CASKI) | Potency (Es-2) | Potency (HeLa) | Potency (Hek293T) | Potency (JEG-3) | Potency (OV90) | Potency (PA-1) | Potency (Tov-21-G) | Potency (Tov112D)

COC(=O)C1=CO[C@@H](O[C@@H]2O[C@H](CO)[C@@H](O)[C@H](O)[C@H]2O)[C@@H]2[C@@H](C(=O)OC)[C@@H](O)C(O)[C@H]12 (stereo not given in full)
inactive: Potency (CAOV3) | Potency (CASKI) | Potency (Es-2) | Potency (HeLa) | Potency (Hek293T) | Potency (JEG-3) | Potency (OV90) | Potency (PA-1) | Potency (Tov-21-G) | Potency (Tov112D)

O=C1N(CC2CCCCN2)CCN1c1ccccc1 (stereo not given)
inactive: Potency (CAOV3) | Potency (CASKI) | Potency (Es-2) | Potency (HeLa) | Potency (Hek293T) | Potency (JEG-3) | Potency (OV90) | Potency (PA-1) | Potency (Tov-21-G) | Potency (Tov112D)

C[C@@H]1O[C@@H](O[C@H]2[C@H](OC(=O)[C@]34CCC(C)(C)C[C@H]3C3=CCC5[C@@]6(C)C[C@H](O)[C@H](O[C@@H]7O[C@H](CO[C@@H]8OC[C@H](O)[C@H](O)[C@H]8O)[C@@H](O)[C@H](O)[C@H]7O)C(C)(C)C6CC[C@@]5(C)[C@]3(C)C[C@H]4O)OC[C@@H](O)[C@@H]2O)[C@H](O)[C@H](O[C@@H]2OC[C@](O)(CO)[C@H]2O)[C@H]1O[C@@H]1OC[C@H](O)[C@H](O[C@@H]2OC[C@@H](O)[C@H](O)[C@H]2O)[C@H]1O (stereo not given in full)
inactive: activity change, negative = cytotoxicity (CAOV3) 12.2% [at 6.55 µM] | activity change, negative = cytotoxicity (CASKI) 2.2% [at 6.55 µM] | activity change, negative = cytotoxicity (Es-2) -0.0559% [at 6.55 µM] | activity change, negative = cytotoxicity (HeLa) 19.1% [at 6.55 µM] | activity change, negative = cytotoxicity (Hek293T) 7.42% [at 6.55 µM] | activity change, negative = cytotoxicity (JEG-3) -3.85% [at 6.55 µM] | activity change, negative = cytotoxicity (OV90) -1.75% [at 6.55 µM] | activity change, negative = cytotoxicity (PA-1) 9.54% [at 6.55 µM] | activity change, negative = cytotoxicity (Tov-21-G) -3.09% [at 6.55 µM] | activity change, negative = cytotoxicity (Tov112D) 5.07% [at 6.55 µM]

C=C(C(=O)O)[C@@H]1CC=C2CCC[C@H](C)[C@@]2(C)C1
inactive: Potency (CAOV3) | Potency (CASKI) | Potency (Es-2) | Potency (HeLa) | Potency (Hek293T) | Potency (JEG-3) | Potency (OV90) | Potency (PA-1) | Potency (Tov-21-G) | Potency (Tov112D)

C=C(C)C1CC2(CO)C(=CC1=O)CCC(O)C2C (stereo not given)
inactive: Potency (CAOV3) | Potency (CASKI) | Potency (Es-2) | Potency (HeLa) | Potency (Hek293T) | Potency (JEG-3) | Potency (OV90) | Potency (PA-1) | Potency (Tov-21-G) | Potency (Tov112D)

C=C1CCC2C(C)(C)C(O)CCC2(C)C1CCC(C)CCOC(=O)CCC(=O)O (stereo not given)
inactive: Potency (CAOV3) | Potency (CASKI) | Potency (Es-2) | Potency (HeLa) | Potency (Hek293T) | Potency (JEG-3) | Potency (OV90) | Potency (PA-1) | Potency (Tov-21-G) | Potency (Tov112D)

CC1NC(=O)CNC(=O)C(C(C)C)NC(=O)C2CCCN2C(=O)C(C(C)C)NC(=O)C(Cc2c[nH]c3ccccc23)NC1=O (stereo not given) (cyclo(GAWVPV); configuration not given here)
inactive: Potency (CAOV3) | Potency (CASKI) | Potency (Es-2) | Potency (HeLa) | Potency (Hek293T) | Potency (JEG-3) | Potency (OV90) | Potency (PA-1) | Potency (Tov-21-G) | Potency (Tov112D)

COCC(=O)N1CCc2cc(-c3csc(NC(=O)c4cc(OC)cc(OC)c4)n3)ccc21
inactive: Potency (CAOV3) | Potency (CASKI) | Potency (Es-2) | Potency (HeLa) | Potency (Hek293T) | Potency (JEG-3) | Potency (OV90) | Potency (PA-1) | Potency (Tov-21-G) | Potency (Tov112D)

COC(=O)[C@H](OC(C)=O)[C@H]1C(C)(C)C(=O)[C@H]2CC3=C4CC(=O)O[C@@H](c5ccoc5)[C@]4(C)CCC3[C@@]1(C)C2=O (stereo not given in full)
inactive: Potency (CAOV3) | Potency (CASKI) | Potency (Es-2) | Potency (HeLa) | Potency (Hek293T) | Potency (JEG-3) | Potency (OV90) | Potency (SKOV3) | Potency (Tov-21-G) | Potency (Tov112D)

CC(C)C(=O)O[C@@H]1[C@@H](O)[C@@H](O[C@H]2O[C@H](CO)[C@@H](O)[C@H](O)[C@H]2O)O[C@H](CO)[C@H]1O
inactive: Potency (CAOV3) | Potency (CASKI) | Potency (Es-2) | Potency (HeLa) | Potency (Hek293T) | Potency (JEG-3) | Potency (OV90) | Potency (PA-1) | Potency (Tov-21-G) | Potency (Tov112D)

Cc1cn2c(N)c(Cl)cc(C(=O)NCC3CCN(CC(C)C)CC3)c2n1
inactive: Potency (CAOV3) | Potency (CASKI) | Potency (Es-2) | Potency (HeLa) | Potency (Hek293T) | Potency (JEG-3) | Potency (PA-1) | Potency (SKOV3) | Potency (Tov-21-G) | Potency (Tov112D)
